Source: ChEMBL document CHEMBL4513146, “CO-ADD screening of Karazin Kharkiv National University (Ukraine) compounds”
Measured potencies and affinities stand elsewhere.

Assays:
Staphylococcus aureus = conditions: Concentration 32 ug.mL-1;; ASSAY_TEST Inhibition of Bacterial Growth; detection method Absorption (OD600); MEDIA CAMHB; plate type 384well; NBS; CORNING #3640; time 18 hr
Escherichia coli = conditions: Concentration 32 ug.mL-1;; ASSAY_TEST Inhibition of Bacterial Growth; detection method Absorption (OD600); MEDIA CAMHB; plate type 384well; NBS; CORNING #3640; time 18 hr

SMILES	Inhibition (Staphylococcus aureus) [%]	Inhibition (Escherichia coli) [%]
COc1ccc(CNC(=O)CCc2nnc3c(N4CCCCC4)nc4ccccc4n23)cc1OC	16.6	2.89
Cc1nnc2c(SCC(=O)Nc3ccc(Br)cc3F)nc3ccccc3n12	1.94	-10.05
Cc1cccc(C)c1NC(=O)Cn1nc2c(Sc3cccc(F)c3)nccn2c1=O	9.75	-2.6
N#Cc1cccc(NC(=O)Cn2nc3c(Oc4ccccc4)nccn3c2=O)c1	10.16	-2.65
COc1ccc(NC(=O)CSc2nnc3c(=O)n(-c4cccc(OC)c4)ccn23)cc1	14.04	-12.03
Cc1cccc(Sc2nccn3c(=O)n(CC(=O)N4CCN(c5ccccc5)CC4)nc23)c1	12.14	-10.39
Cc1cc2nn(CC(=O)Nc3ccc(F)c(F)c3)c(=O)n2c(Nc2ccc(F)c(C)c2)n1	9.7	-3.91
CC(C)c1nnc2c(SCC(=O)N3CCN(c4ccc(F)cc4)CC3)nc3ccccc3n12	10.21	-1.94
Cc1ccc(-c2ccc3nn(Cc4ccc5c(c4)OCO5)c(=O)n3n2)cc1C	-7.66	-8.33
CC(C)c1nnc2c(SCC(=O)Nc3ccc(Cl)cc3C(F)(F)F)nc3ccccc3n12	2.01	-15.72
COc1ccc(-c2cc3c4nnc(CCC(=O)NCc5ccccc5Cl)n4ccn3n2)cc1	0.8	-2.58
COc1ccc(NC(=O)c2ccc3nn(CC(=O)N4CCN(c5ccccc5)CC4)c(=O)n3c2)cc1	2.28	-9.19
O=C(CSc1nnc2c(=O)n(-c3ccccc3)ccn12)c1c[nH]c2ccccc12	16.15	-0.51
Cc1ccc(-n2ccn3c(SC(C)C(=O)Nc4ccc5c(c4)OCCO5)nnc3c2=O)cc1C (stereo not given)	12.06	-2.85
Cc1ccc(NC(=O)Cn2nc3c(N4CC(C)CC(C)C4)nccn3c2=O)c(F)c1 (stereo not given)	10.72	1.48
Cc1nnc2ccc(S(=O)(=O)N(Cc3cc(F)cc(F)c3)c3ccccc3)cn12	12.61	-1.77
COc1cccc(CNC(=O)Cn2nc3c4cc(-c5cc(C)ccc5C)nn4ccn3c2=O)c1OC	2.74	-0.3
Cc1cc2nn(CC(=O)Nc3ccc(F)cc3Cl)c(=O)n2c(Nc2ccccc2C)n1	-3.09	-11.67
COc1cc(NC(=O)CSc2nnc3c(=O)n(-c4cccc(F)c4)ccn23)cc(OC)c1	10.57	-3.07
COC(=O)c1ccc(NC(=O)Cn2nc3ccc(SCc4ccc(Cl)cc4)nn3c2=O)cc1	18.39	1.59
Cc1ccc(Cl)cc1NC(=O)CSc1nnc2c(=O)n(-c3ccccc3)ccn12	7.91	-1.12
COc1ccc(NC(=O)Cn2nc3ccc(-c4ccccc4)nn3c2=O)cc1Cl	-3.72	-7.68
CCc1nnc2c(S(=O)(=O)N(Cc3cccc(F)c3)c3ccccc3)cccn12	7.57	-5.76
Cc1cc(C)cc(N(Cc2cccc(F)c2)S(=O)(=O)c2cccn3c(C)nnc23)c1	2.22	-5.24

SMILES	Inhibition (Staphylococcus aureus) [%]	Inhibition (Escherichia coli) [%]
CCc1ccc(N(Cc2ccc(F)cc2)S(=O)(=O)c2cccn3c(C)nnc23)cc1	6.87	-8.04
CCc1nnc2c(S(=O)(=O)N(Cc3cccc(F)c3)c3cccc(C)c3)cccn12	12.77	-0.95
CCc1nnc2c(S(=O)(=O)N(Cc3cc(F)cc(F)c3)c3ccccc3)cccn12	7.38	-4.8
Cc1cccc(NC(=O)CSc2nnc3c(=O)n(-c4ccccc4)ccn23)c1	7.18	-6.81
Cc1cc(C)c(NC(=O)Cn2nc3c(N4CCCC(C)C4)nccn3c2=O)c(C)c1 (stereo not given)	-1.28	-2.83
Cc1ccc(NC(=O)CSc2nc3ccccc3n3cnnc23)c(C)c1	-8.66	-6.3
COc1ccccc1-n1ccn2c(=O)n(Cc3ccc(F)cc3Cl)nc2c1=O	9.6	-2.36
CSc1cccc(NC(=O)Cn2nc3c4c5c(sc4ncn3c2=O)CCCC5)c1	-8.02	-9.58
O=C(Cn1nc2c3cc(-c4ccc(F)cc4)nn3ccn2c1=O)NCc1ccccc1Cl	7.18	-0.1
O=C(Cn1nc2c3c4c(sc3ncn2c1=O)CCCC4)NCc1ccc(F)cc1	8.69	-4.83
COc1cccc(-n2ccn3c(SCC(=O)Nc4ccc5c(c4)OCCO5)nnc3c2=O)c1	11.59	-2.35
COc1ccc(C)cc1NC(=O)Cn1nc2ccc(SC(C)(C)C)nn2c1=O	2.65	-6.39
N#Cc1cccc(NC(=O)CSc2nnc3c4cc(-c5ccccc5)nn4ccn23)c1	2.79	-3.47
COc1ccc(C(=O)CSc2nnc3c(=O)n(-c4ccc(Br)cc4)ccn23)cc1	17.48	2.13
Cc1cc2nn(CC(=O)Nc3ccccc3F)c(=O)n2c(Nc2ccc(C)c(F)c2)n1	-7.63	-14.62
Cc1ccc(NC(=O)Cn2nc3c4cc(-c5ccc(C)c(C)c5)nn4ccn3c2=O)cc1C	0.99	-7.36
COc1ccccc1N1CCN(C(=O)CSc2nc3ccccc3n3cnnc23)CC1	11.06	4.69
CCCCn1c(=O)c2sccc2n2c(SCc3cccc(C(F)(F)F)c3)nnc12	-1.51	-8.66
CCc1nnc2c(S(=O)(=O)N(Cc3cccc(Cl)c3)c3ccccc3)cccn12	4.22	-6.56
Cc1ccc(NC(=O)Cn2nc3c4cc(-c5ccc(C)c(C)c5)nn4ccn3c2=O)cc1	7.11	-1.34
Cc1cc(C)c(NC(=O)Cn2nc3c(N4CCN(c5ccccc5)CC4)nccn3c2=O)c(C)c1	13.62	-0.55
O=C(Cn1nc2nc(Nc3ccc(F)cc3)ccn2c1=O)N1CCCC1	-4.71	-12.03
Cc1ccc(-n2ccn3c(SCC(=O)Nc4ccc5c(c4)OCCO5)nnc3c2=O)cc1C	6.11	-5.98
COc1ccccc1NC(=O)Cn1nc2c(Sc3ccccc3)nccn2c1=O	-14.27	-3.78

SMILES	Inhibition (Staphylococcus aureus) [%]	Inhibition (Escherichia coli) [%]
O=c1n(Cc2cccc(C(F)(F)F)c2)nc2c(S(=O)(=O)N3CCCC3)cccn12	9.3	-1.06
Cc1ccc(C)c(Cn2nc3n(CC(C)C)c(=O)c4sccc4n3c2=O)c1	12.61	1.72
CCCCOc1ccc(-c2cc3c4nnc(SCC(=O)NCc5ccccc5)n4ccn3n2)cc1	-2.73	-6.82
COc1ccc(CNC(=O)CSc2nnc3c4cc(-c5ccc(C)cc5)nn4ccn23)cc1OC	5.65	-0.16
O=C(Cn1nc2ccc(Sc3cccc(F)c3)nn2c1=O)Nc1ccc2c(c1)OCCO2	11.29	-2.18
O=C(CCc1nnc2c3cc(-c4ccccc4)nn3ccn12)N1CCN(C(=O)c2ccco2)CC1	7.4	0.93
CCc1nnc2c(S(=O)(=O)N(Cc3cc(F)cc(F)c3)c3ccc(C)cc3)cccn12	10.46	-5.17
Cc1cc2nn(CC(=O)NCc3ccco3)c(=O)n2c(Nc2ccc(C)c(F)c2)n1	0.2	-8.01
Cc1cc(C)c(NC(=O)Cn2nc3c4c5c(sc4ncn3c2=O)CCCC5)c(C)c1	8.81	-5.83
CCCNC(=O)Cn1nc2nc(Nc3ccc(F)cc3)ccn2c1=O	8.25	-13.63
Cc1nnc2c(S(=O)(=O)N(Cc3ccccc3Cl)c3ccc(F)c(F)c3)cccn12	38.47	-6.82
COc1cccc(Sc2nc3ccccc3n3c(=O)n(CC(=O)Nc4cccc(F)c4)nc23)c1	3.13	-1.66
Cc1ccc(NC(=O)Cn2nc3c4c5c(sc4ncn3c2=O)CCCC5)cc1C	0.13	-5.89
COc1cc(NC(=O)CSc2nnc3c(=O)n(-c4ccccc4)ccn23)cc(OC)c1	14.02	0.85
COc1cccc(Oc2nccn3c(=O)n(CC(=O)Nc4cc(C)c(Cl)cc4OC)nc23)c1	-12.26	-0.57
Cc1cc(C)c(NC(=O)Cn2nc3ccc(Sc4cccc(F)c4)nn3c2=O)c(C)c1	3.74	-5.92
Cc1c(Cl)cccc1NC(=O)Cn1nc2c3c4c(sc3ncn2c1=O)CCCCC4	3.69	-0.38
O=C(Cn1nc2n(Cc3ccc(F)cc3)c(=O)c3ccccc3n2c1=O)Nc1ccc2c(c1)OCO2	15.06	-3.01
O=C(CCc1nnc2c3cc(-c4ccc(F)cc4)nn3ccn12)NCc1ccccc1Cl	-0.61	-10.24
COc1ccc(CNC(=O)Cn2nc3c4cc(-c5ccc(OC)cc5)nn4ccn3c2=O)cc1	-1.74	-1.87
Cc1ccc(C(=O)C(C)Sc2nnc3c(=O)n(-c4ccc(F)c(F)c4)ccn23)cc1C (stereo not given)	19.73	1.41
O=C(Cn1nc2c3c4c(sc3ncn2c1=O)CCCC4)NCCc1ccc(Cl)cc1	7.1	2.28
